Results on 6 compounds are retold here after PubChem BioAssay (NCATS).

The test system of test [1] is HaCat. As to the kind of experiment: Cytotoxic Profiling of Annotated Libraries Using Quantitative High-Throughput Screening (AID 1296008). Also: nearly all actives have a fitted effect of over 60% in size. The note with it: Five cell lines viability, CellTiter-Glo ATP luminescence, 48-72 h; max response: hits give low values. Summed up: (§1)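 Cytotoxicity was measured as CellTiter-Glo ATP luminescence, read after 10 min at room temperature. Compound treatment of the cells lasted 48 or 72 hr at 37 degrees Celsius in a qHTS format.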
In general terms: Cellular ATP, detected with luciferase, serves as a proxy for viable cell number.

The test system of another test is KB-3-1. Described as above. The following applies: Five cell lines viability, CellTiter-Glo ATP luminescence, 48-72 h; max response: hits give low values. An outline of the steps:
as §1

In another test the test system is NIH3T3. The description is as above. The note with it: Five cell lines viability, CellTiter-Glo ATP luminescence, 48-72 h; max response: hits give low values. Summed up:
as §1

The subject of test [2] is HACAT. As to the kind of experiment: qHTS assay to identify novel small-molecules to repurpose for Merkel cell carcinoma treatment (AID 1296009). Also: nearly all actives have a fitted effect of over 60% in size. Also: potency is read from the fitted curve at half-maximal effect. The following applies: MCC and control cell lines, CellTiter-Glo viability, 72 h; at 44.8 µM (top of the series) unless noted. Summed up:
(§2)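 72 hr, 37 degree celsius; NPC 8-pt / MIPE 11-pt dose response; compound pinned in DMSO; CellTiter-Glo, 10 min RT, luminescence; normalized to no-cell and DMSO controls.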
For orientation: In qHTS, concentration-response curves come from the screen itself.

A further test deals with MCC-13. Described as above. The note with it: MCC and control cell lines, CellTiter-Glo viability, 72 h; series mostly up to 46 µM. Summed up:
as §2

In the next test the test system is MCC-26. The test is described as above. The following applies: MCC and control cell lines, CellTiter-Glo viability, 72 h; series mostly up to 46 µM. An outline of the steps: as §2
The subject of another test is MKL-1. The description is as above. The note with it: MCC and control cell lines, CellTiter-Glo viability, 72 h; series mostly up to 46 µM. Summed up: as §2
The next test has as its system MKL-2. The description is as above. The note with it: MCC and control cell lines, CellTiter-Glo viability, 72 h; series mostly up to 46 µM. Summed up: as §2
Another test concerns UISO. Described as above. The note with it: MCC and control cell lines, CellTiter-Glo viability, 72 h; series mostly up to 46 µM. An outline of the steps: as §2
The next test deals with WaGa. The description is as above. The note with it: MCC and control cell lines, CellTiter-Glo viability, 72 h; series mostly up to 46 µM. An outline of the steps: as §2
A further test deals with C33A. The experiment in a line: Primary qHTS to identify gynecologic anti-cancer compounds using libraries of approved drugs and bioactive compounds (AID 1345084). Also: nearly all actives have a fitted effect of over 55% in size. The note with it: Gynecologic cancer cell panel viability, ATPlite luminescence, 48 h; series mostly up to 57.5 µM. An outline of the steps:
(§3)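 Five-point cytotoxicity, 48 h drug exposure at 37 C, 5% CO2, on cells seeded 16 h beforehand. ATP content read by ATPlite luminescence.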

The test system of another test is CAOV3. Described as above. The following applies: Gynecologic cancer cell panel viability, ATPlite luminescence, 48 h; series mostly up to 57.5 µM. An outline of the steps: as §3
In a further test the test system is CASKI. The test is described as above. The note with it: Gynecologic cancer cell panel viability, ATPlite luminescence, 48 h; series mostly up to 57.5 µM. An outline of the steps: as §3
Another test deals with Es-2. Described as above. The note with it: Gynecologic cancer cell panel viability, ATPlite luminescence, 48 h; series mostly up to 57.5 µM. Summed up:
as §3

The test system of a further test is HeLa. Described as above. The note with it: Gynecologic cancer cell panel viability, ATPlite luminescence, 48 h; series mostly up to 57.5 µM. Summed up:
as §3

The test system of test [3] is Hek293T. The description is as above. The note with it: Gynecologic cancer cell panel viability, ATPlite luminescence, 48 h, control line for the selectivity index; series mostly up to 57.5 µM. An outline of the steps: as §3
In a further test the test system is JEG-3. Described as above. The following applies: Gynecologic cancer cell panel viability, ATPlite luminescence, 48 h; series mostly up to 57.5 µM. An outline of the steps:
as §3

In the next test the test system is OV90. The test is described as above. The following applies: Gynecologic cancer cell panel viability, ATPlite luminescence, 48 h; series mostly up to 57.5 µM. Summed up:
as §3

Test [4] has as its system HEK293T. The experiment in a line: qHTS assay to identify novel small-molecules to repurpose for Merkel cell carcinoma treatment (AID 1296009). Also: nearly all actives have a fitted effect of over 60% in size. Also: potency is read from the fitted curve at half-maximal effect. The note with it: MCC and control cell lines, CellTiter-Glo viability, 72 h; at 44.8 µM (top of the series) unless noted. An outline of the steps:
as §2

Records with an inconclusive call do not appear. Values without a mark were called inactive. Active and inactive are the calls of the source. Calls follow the shape of the dose curve; as a rule, active = well fitted curve in the direction sought with a large enough effect; inconclusive = small, poorly fitted or top-dose-only effect, or another doubt; inactive = no such curve, though single readings can be large; an effect the other way counts as inactive or inconclusive.
% is scaled to controls: 0 for no effect and ±100 for the full control effect.

For `Oc1ccccc1`, the compound was called inactive in the test on HaCat [1] and in the test with HACAT [2]. Also, the max response in the test with KB-3-1 is -6.38%; with NIH3T3, 3.74%. For the same compound, the Potency result in the test with MCC-13, with MCC-26, in the test with MKL-1, in the test with MKL-2, with UISO and with WaGa was “inactive” in each case. In addition, the Potency entry with C33A, with CAOV3, in the test on CASKI, in the test with Es-2, in the test on HeLa and in the test on Hek293T [3] was “inactive” each time. The Potency entry in the test with JEG-3 and with OV90 was “inactive” in each case.

With `CCCC(=O)O[C@]1(C(=O)COC(=O)CC)CC[C@H]2[C@@H]3CCC4=CC(=O)CC[C@]4(C)[C@H]3[C@@H](O)C[C@@]21C`, the compound was called inactive in the test with HaCat [1]. The max response was -1.68% in the test with KB-3-1 and 1.36% in the test on NIH3T3. In addition, the outcome in the test on HACAT [2] was “inactive [at 17.4 µM]”. Besides, the Potency result in the test with MCC-13, in the test with MCC-26, in the test with MKL-1, in the test with MKL-2, in the test on UISO and in the test on WaGa was “inactive” each time. The Potency result in the test on C33A, with CAOV3, with CASKI, in the test on Es-2, in the test with HeLa and in the test with Hek293T [3] was “inactive” throughout. The Potency result in the test on JEG-3 and in the test on OV90 was “inactive” throughout.

Take `O=C(Oc1ccccc1)c1ccccc1O`: the call with HaCat [1], with HACAT [2] and in the test with HEK293T [4] was inactive. The figures for the max response with KB-3-1 and in the test with NIH3T3 were -0.601% and 3.3%, respectively. In addition, the Potency entry in the test with MCC-13, in the test on MCC-26, with MKL-1, in the test with MKL-2, in the test on UISO and in the test with WaGa was “inactive” throughout. The Potency result with C33A, in the test on CAOV3, with CASKI, in the test on Es-2, in the test with HeLa and in the test with Hek293T [3] was “inactive” throughout. The Potency result with JEG-3 and in the test on OV90 was “inactive” throughout.

`O=C(CCCCCCCCC#CI)Oc1ccccc1`: the outcome in the test on HaCat [1], in the test on KB-3-1, in the test with HACAT [2] and in the test on HEK293T [4] was inactive. Further, the max response in the test with NIH3T3 was 0.745%. In addition, the Potency result with MCC-13, in the test on MCC-26, in the test with UISO, in the test with C33A, in the test with CAOV3 and with CASKI was “inactive” throughout. The Potency entry in the test on Es-2, with HeLa, in the test with Hek293T [3], in the test on JEG-3 and in the test on OV90 was “inactive” each time. For the same compound, the figures for the Potency with MKL-1, in the test with MKL-2 and in the test on WaGa were 13.3 µM (active), 9.44 µM (active) and 11.9 µM (active), respectively.

On to `O=C(O)c1[nH]n(-c2ccc(S(=O)(=O)O)cc2)c(=O)c1N=Nc1ccc(S(=O)(=O)O)cc1`, for which the outcome in the test on HaCat [1] and in the test with HACAT [2] was inactive. Moreover, the max response is 3.04% in the test on KB-3-1 and -0.37% in the test on NIH3T3. Also, the Potency result in the test on MCC-13, with MCC-26, in the test on MKL-1, in the test on MKL-2, in the test on UISO and with WaGa was “inactive” each time. Moreover, the Potency result in the test on C33A, with CAOV3, in the test on CASKI, in the test on Es-2, in the test on HeLa and with Hek293T [3] was “inactive” each time. Also, the Potency result in the test on JEG-3 and in the test with OV90 was “inactive” each time.

As for `COc1cc(C(=O)NC2CCCNC2)cc(OC)c1OC` (stereo not given), the compound was classed as inactive in the test with HaCat [1] and in the test on HACAT [2]. Besides, the max response was -17.2% in the test with KB-3-1 and 4.73% with NIH3T3. Moreover, the Potency result with MCC-13, with MCC-26, with MKL-1, with MKL-2, in the test on UISO and in the test with WaGa was “inactive” throughout. The Potency entry in the test with C33A, with CAOV3, in the test on CASKI, in the test on Es-2, in the test on HeLa and in the test with Hek293T [3] was “inactive” throughout. Also, the Potency entry with JEG-3 and in the test with OV90 was “inactive” each time.
